Results as given in PubChem BioAssay (NCI).
Compounds without any hit were thinned out: in the full panel of roughly 79,000, 15% have a hit. Calls of active or inactive are those of the source. Rule as the data show it: active = growth inhibition above about 70%; inactive = the rest.

Experiment: NCI Yeast Anticancer Drug Screen. Data for the rad14 strain (AID 159);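 also: 0% = growth of vehicle-treated control cultures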
Details: S. cerevisiae rad14 strain growth inhibition, hits give high values
Experimental: Growth inhibition of yeast strains with defined genetic alterations is measured as a screen for potential anti-cancer activity. Selected strains with alterations in DNA damage repair or cell cycle control were exposed to compounds and growth inhibition was measured relative to vehicle treated controls. The strain used in this assay is rad14

| Compound | growth inhibition (at 1.2 µM) | growth inhibition (at 3.7 µM) | growth inhibition (at 11.0 µM) | growth inhibition (at 33.0 µM) | growth inhibition (at 100.0 µM) |
| --- | --- | --- | --- | --- | --- |
| CCN(CC)CCN1C(=O)c2cccc3cc(OC)cc(c23)C1=O | -10% (inactive) | 1% (inactive) | -9% (inactive) | -6% (inactive) | 3% (inactive) |
| CC1OCC2OC(C)OC(C3C4=C(CC(C)(C)CC4=O)OC4=C3C(=O)CC(C)(C)C4)C2O1 (stereo not given) | -1% (inactive) | -1% (inactive) | 5% (inactive) | 18% (inactive) | 41% (inactive) |
| Cn1c(=O)c2ccccc2c2ccccc21 | 0% (inactive) | 2% (inactive) | 15% (inactive) | 39% (inactive) | 63% (inactive) |
| CC(C)C1=CC2=C[C@H](O)[C@H]3C(C)(C)CCC[C@]3(C)C2=C(O)C1=O | 6% (inactive) | 23% (inactive) | 100% (active) | 99% (active) | 95% (active) |
| OCC(Cn1cncn1)(c1ccc(F)cc1F)n1cncn1 (stereo not given) | 57% (inactive) | 74% (active) | 83% (active) | 76% (active) | 74% (active) |
| O=C(/C=C/c1cccc(Br)c1)c1cccs1 | -2% (inactive) | 5% (inactive) | 81% (active) | 96% (active) | 92% (active) |
| O=C1CSc2cc([N+](=O)[O-])ccc2N1 | -16% (inactive) | -7% (inactive) | -6% (inactive) | -10% (inactive) | -11% (inactive) |
| C=C1CC(Cn2cc(Br)c(=O)[nH]c2=O)(c2ccc(-c3ccccc3)cc2)OC1=O (stereo not given) | 5% (inactive) | 15% (inactive) | 27% (inactive) | 41% (inactive) | 96% (active) |
